The text below walks through data of the supplement of paper PMC12067926.

This assay concerns Carnobacterium 1 (Carnobacterium gallinarum). In words: relative growth (AUC of 72 h growth curve relative to DMSO control, dAUC) (ratio); higher = more growth (less inhibition), active = hit call of the paper. Particulars: 20 µM;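 active = growth AUC significantly below the DMSO wells by Dunnett test; inactive = the rest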. As for the experimental part:
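Environmental bacterial isolates (Iceland stream sediment and Silwood Park soil) and whole stream-sediment communities were grown in LB from a 1:100 dilution with each pesticide at 20 µM (1% DMSO). A600 was read hourly for 72 h and the area under a spline-fitted growth curve (AUC) was computed. dAUC is the mean AUC of 3 biological replicates divided by the mean AUC of the DMSO controls. Significance was tested by Dunnett's test against the DMSO control.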
In the case of `COCC(=O)N(c1c(C)cccc1C)C(C)C(=O)OC` (stereo not given), the relative growth is 1.13 (inactive).

As to `O=C(Nc1ccc(F)cc1F)c1cccnc1Oc1cccc(C(F)(F)F)c1`, the relative growth is 1.1 (inactive).

Regarding `COP(=O)(OC)OC=C(Cl)Cl`, the relative growth was 0.961 (inactive).

As to `Cc1cc(C(F)(C(F)(F)F)C(F)(F)F)ccc1NC(=O)c1cccc(I)c1C(=O)NC(C)(C)CS(C)(=O)=O`, the relative growth is 0.956 (inactive).

Regarding `CCOC(=O)OC1=C(c2cc(C)ccc2C)C(=O)N[C@]12CC[C@@H](OC)CC2`, the relative growth is 1.17 (inactive).

`CCc1nn(C)c(C(=O)NCc2ccc(Oc3ccc(C)cc3)cc2)c1Cl`: the relative growth was 1.19 (inactive).

As to `COC(=O)N(OC)c1ccccc1COc1ccn(-c2ccc(Cl)cc2)n1`, the relative growth was 1.36 (inactive).

Take `Cc1c(COC(=O)[C@@H]2[C@H](/C=C(\Cl)C(F)(F)F)C2(C)C)cccc1-c1ccccc1` (racemic): the relative growth was 1.17 (inactive).

Turning to `Nc1c(Cl)c(F)nc(OCC(=O)O)c1Cl`, the relative growth was 1.23 (inactive).

`COc1ccc(-c2ccccc2)cc1NNC(=O)OC(C)C`: the relative growth was 0.828 (inactive).

On to `C/C(=N\C#N)N(C)Cc1ccc(Cl)nc1`, for which the relative growth is 1.32 (inactive).

Turning to `O=C(Nc1ccccc1-c1ccc(Cl)cc1)c1cccnc1Cl`, the relative growth is 0.968 (inactive).

As to `CC(Oc1ccc(Oc2ncc(C(F)(F)F)cc2Cl)cc1)C(=O)O` (stereo not given), the relative growth is 1.23 (inactive).

Consider `CCOc1cc(Oc2ccc(C(F)(F)F)cc2Cl)ccc1[N+](=O)[O-]`, for which the relative growth was 0.874 (inactive).

With `CN/C(=N/CC1CCOC1)N[N+](=O)[O-]` (stereo not given), the relative growth is 1.46 (inactive).

As for `CC(C)N(C(=O)COc1nnc(C(F)(F)F)s1)c1ccc(F)cc1`, the relative growth was 1.04 (inactive).

On to `Cc1cc(C2CC2)nc(Nc2ccccc2)n1`, for which the relative growth was 0.909 (inactive).

Turning to `CCNc1nc(Cl)nc(NC(C)C)n1`, the relative growth is 1.18 (inactive).

As for `COP(=S)(OC)SCN1C(=O)c2ccccc2C1=O`, the relative growth is 1.04 (inactive).

Consider `CC1(C)C(C=C(Cl)Cl)C1C(=O)OC(C#N)c1ccc(F)c(Oc2ccccc2)c1` (stereo not given), for which the relative growth is 0.865 (inactive).

For `CCC(CC)Nc1c([N+](=O)[O-])cc(C)c(C)c1[N+](=O)[O-]`, the relative growth is 0.819 (inactive).

Regarding `Cc1cc(C)nc(Nc2ccccc2)n1`, the relative growth was 1.1 (inactive).

Take `O=[N+]([O-])c1cc(C(F)(F)F)c(Cl)c([N+](=O)[O-])c1Nc1ncc(C(F)(F)F)cc1Cl`: the relative growth is 0.00939 (active).

As for `OC(Cc1ccccc1Cl)(Cn1nc[nH]c1=S)C1(Cl)CC1` (stereo not given), the relative growth is 0.829 (inactive).

With `CCOc1ccc(C(C)(C)COCc2cccc(Oc3ccccc3)c2)cc1`, the relative growth was 0.99 (inactive).

`Cc1cc(C)c(C2=C(OC(=O)CC(C)(C)C)C3(CCCC3)OC2=O)c(C)c1`: the relative growth is 1.01 (inactive).

`CCCCN(CCCC)SN(C)C(=O)Oc1cccc2c1OC(C)(C)C2`: the relative growth is 1.51 (inactive).

For the compound `CC1(C(=O)Nc2ccc(O)c(Cl)c2Cl)CCCCC1`, the relative growth was 0.935 (inactive).

With `CC(C)NC(=O)N1CC(=O)N(c2cc(Cl)cc(Cl)c2)C1=O`, the relative growth was 1.02 (inactive).

Consider `N#Cc1nn(-c2c(Cl)cc(C(F)(F)F)cc2Cl)c(N)c1[S+]([O-])C(F)(F)F` (stereo not given), for which the relative growth is 0.821 (inactive).

As to `C[N+](C)(C)CCCl`, the relative growth was 1.05 (inactive).

On to `CCOCN(C(=O)CCl)c1c(C)cccc1CC`, for which the relative growth was 1 (inactive).

`CC(C)CC(C)c1sccc1NC(=O)c1cn(C)nc1C(F)(F)F` (stereo not given): the relative growth is 0.721 (inactive).

Turning to `CCNC(=O)NC(=O)/C(C#N)=N/OC`, the relative growth was 0.965 (inactive).

Turning to `N#C/N=C1\SCCN1Cc1ccc(Cl)nc1`, the relative growth was 1.18 (inactive).

`O=C(NC(=O)c1c(F)cccc1F)Nc1ccc(Cl)cc1`: the relative growth is 0.911 (inactive).

As for `CCOC(=O)CC(SP(=S)(OC)OC)C(=O)OCC` (stereo not given), the relative growth was 1.09 (inactive).

For `CS(=O)(=O)c1ccc(C(=O)C2C(=O)CCCC2=O)c([N+](=O)[O-])c1`, the relative growth is 1.44 (inactive).

Take `COCC(=O)N(c1c(C)cccc1C)[C@H](C)C(=O)OC`: the relative growth is 1.12 (inactive).

With `CNC(=O)c1cc(Cl)cc(C)c1NC(=O)c1cc(Br)nn1-c1ncccc1Cl`, the relative growth is 1.24 (inactive).
